FECH block = inhibitors of human ferrochelatase, primary screen, biochemical, purified FECH, Ni-mesoporphyrin absorbance | Ferrochelatase, mitochondrial (Homo sapiens), P22830 | Ni-mesoporphyrin absorbance 550 nm | calls only at 10 µM (by protocol) | hit rate 3.3% among 20,000;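 active = enzyme reaction rate more than 3 SD below the solvent-only control wells on the same plate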;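 note: lower slope than DMSO wells means FECH inhibition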
Target sequence (P22830 whole entry, looked up): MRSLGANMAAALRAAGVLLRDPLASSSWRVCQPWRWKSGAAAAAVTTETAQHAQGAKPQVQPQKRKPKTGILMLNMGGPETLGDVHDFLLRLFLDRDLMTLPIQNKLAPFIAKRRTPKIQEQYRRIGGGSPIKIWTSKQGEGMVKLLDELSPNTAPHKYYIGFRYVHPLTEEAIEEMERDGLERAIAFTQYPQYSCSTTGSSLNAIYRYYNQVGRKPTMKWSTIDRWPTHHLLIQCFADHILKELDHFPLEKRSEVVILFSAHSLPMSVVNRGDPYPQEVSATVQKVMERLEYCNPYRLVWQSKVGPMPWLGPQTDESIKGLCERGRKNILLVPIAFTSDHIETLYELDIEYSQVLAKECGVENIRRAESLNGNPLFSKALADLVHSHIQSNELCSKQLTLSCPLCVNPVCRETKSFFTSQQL
Starred values were filed as active, the others as inactive; i = inactive; + = active, no number. Only a selection was taken, and hits are over-represented in it overall.

SMILES	FECH block
O=C(NCc1cccnc1)C1CCN(c2ccc(-c3cccs3)nn2)CC1	i
O=C(c1ccc2oc(=O)n(Cc3ccccc3)c2c1)N1CCN(Cc2ccccc2)CC1	+
COc1ccccc1NC(=O)CN1CCN(Cc2ccc(F)cc2Cl)S1(=O)=O	i
O=C(c1c[nH]c(=O)cn1)N1CCCCC1CCn1ccnc1 (centres undefined)	i
CC(C)c1nccn1CCCNC(=O)c1ccc(N2C[C@H]3CNC[C@H]3C2)nc1	i
CCc1[nH]c2c(CNc3cc(N4CCOCC4)ncn3)cc(C)cc2c1C	i
Cc1cccc(N(CC(=O)N(C)Cc2n[nH]c3c2CCCCC3)S(C)(=O)=O)c1	i
Cc1ccc(-c2nc3cccnc3n2CCNS(=O)(=O)c2c(C)cc(C)cc2C)cc1	i
CCc1cc(Sc2ccc(NC(=O)Nc3ccc(Cl)cc3)cc2)n2ncnc2n1	+
CCCc1cc(=O)n2[nH]c(CNc3ccc(OCC)cc3)nc2n1	i
CCCc1c(C)nc2ncnn2c1Sc1ccc(NC(=O)c2ccccc2C)cc1	+
COc1c[nH]c(C(=O)NC2CC(=O)N(CCc3ccc(F)cc3)C2)cc1=O (centres undefined)	i
Cc1cc(C)c(NC(=O)CN2CCN(Cc3ccccc3C)S2(=O)=O)c(C)c1	i
CC(C)Cc1ccc(S(=O)(=O)N2CCN(c3cc(-c4ccc(F)cc4)ncn3)CC2)cc1	i
CN1C(=O)C(CCC(=O)N2CCCOCC2)(Cc2ccccc2)c2ccccc21 (centres undefined)	i
FC(F)(F)c1ccccc1-n1nc(C2CC2)nc1-c1csnn1	i
CC(=O)N1CCc2c(sc(NC(=O)C3COc4ccccc4O3)c2-c2nc3ccccc3s2)C1 (centres undefined)	i
Cc1ccccc1-c1nc2nc(CNc3cccc(Cl)c3C)cc(=O)n2[nH]1	i
c1ccc(-c2ncn(CC3OCCc4ccccc43)c2-c2ncc[nH]2)cc1 (centres undefined)	i
CCN1C(SCC(=O)Nc2cccc(Br)c2)=NS(=O)(=O)c2ccccc21	+
CCOc1ccc(CN2CCN(C)C3(CCN(C)CC3)C2)c(OCC)c1C	i
CCn1c(CNS(=O)(=O)c2ccccc2F)nc2cccnc21	i
Cc1ccc(C(=O)N2CCc3c(c(C(=O)NCc4ccccc4)nn3C)C2)cc1	+
NC(=O)C1(N2CCCCC2)CCN(c2ncnc3sc4c(c23)CCNC4)CC1	i
COc1cccc(OCC(=O)Nc2cc(N3CCCS3(=O)=O)ccc2C)c1	i
SMILES	FECH block
CCc1c(C)nc2ncnn2c1Sc1ccc(NC(=O)Nc2ccc(C)cc2C)cc1	i
Cc1cc(N2CCCN(C(=O)CSc3ncccn3)CC2)ccn1	i
COC(=O)CCCC(=O)N1[C@@H]2CC[C@H]1CNC(=O)C2	i
Clc1ccc(CCNc2ncnc3oc4c(c23)CCCC4)cc1	i
Cn1c(=O)n(CCOc2ccc(F)cc2)c(=O)c2cnc(-c3cccnc3)nc21	i
Cc1ccc(C2=CC(c3ccccc3Cl)n3nc(NS(=O)(=O)c4ccc(C)cc4)nc3N2)cc1 (centres undefined)	i
CCc1c(C)nc2ncnn2c1Sc1ccc(NC(=O)c2cccs2)cc1	i
Cn1c(CO)nnc1CC1CCN(C(=O)c2c[nH]c3ccccc23)CC1	i
COc1ccc(-c2cc(N3CCN(C(=O)Nc4ccc(OC)cc4OC)CC3)ncn2)cc1	i
O=c1c(Nc2ccc(F)cc2Cl)c(-c2ccc3c(c2)CCCC3)c1=O	+
O=c1cc(CN2CCOCC2)nc2nc(NCc3ccccc3)[nH]n12	i
COc1cccc2c1OCC(N1Cc3ncccc3C1=O)C2 (centres undefined)	i
NCCc1nc(NCCN2CCc3ccccc32)c2ccccc2n1	i
CC(=O)Nc1ccccc1SCC(=O)N1CCn2cccc2C1C (centres undefined)	+
CCNc1ccnc(N2CCC(C(=O)N3CCc4ccccc4C3)CC2)n1	i
COc1cccc(C(=O)N(Cc2nc3nc(C)cc(C)n3n2)c2cccc(C)c2)c1	i
CCOc1ccccc1NCc1cc(=O)n2[nH]c(-c3ccc(C(C)(C)C)cc3)nc2n1	i
CCn1nc(-c2ccccc2)c(-c2ccccc2)c(C(=O)Nc2ccc(S(N)(=O)=O)cc2)c1=O	+
CCS(=O)(=O)N1CCN(c2cc(-c3ccc(C)cc3)ncn2)CC1	i
O=S(=O)(Cc1ccccc1)NCCn1c(-c2ccc(F)cc2)nc2cccnc21	i
COc1ccc(NC(=O)CSc2cc(N3CCCCC3)ncn2)cc1OC	i
Cc1nn(C)c(C)c1CCC(=O)N1CCN(C(=O)C2CCCO2)CC1 (centres undefined)	i
O=C(COc1ccccc1)Nc1nc2n(n1)C(c1ccc(F)cc1)C=C(c1ccc(Cl)cc1)N2 (centres undefined)	i
CC(=O)c1ccc(S(=O)(=O)NCc2nc3cccnc3n2Cc2ccc(F)cc2)cc1	i
CCCC(=O)N(Cc1nc2nc(C)cc(C)n2n1)c1cccc(Cl)c1	i
SMILES	FECH block
Cc1c(Cl)cccc1NC(=O)CN1CCN(Cc2ccc(F)cc2Cl)S1(=O)=O	+
CN1[C@@H](c2ccccc2)[C@@H](C(=O)N2CC(n3cccn3)C2)C[C@@]1(C)C(=O)O	i
Cc1cc(C)n(CCC(=O)N(C)CCc2noc(C(C)C)n2)c(=O)n1	+
O=C(CN1CCN(Cc2ccccc2Cl)S1(=O)=O)Nc1ccc(Cl)cc1	i
CCCc1cc(Sc2ccc(NC(=O)Nc3ccc(C)c(C)c3)cc2)n2ncnc2n1	i
CCCCc1cn(C2CCN(C(=O)C3CC(=O)N(C(C)(C)C)C3)CC2)nn1 (centres undefined)	i
CC(C)Cc1cc(CNC(=O)c2ccc3c(c2)CCCO3)no1	i
CN1CCN(c2ncccc2CNC(=O)CNc2ccc(Cl)cc2)CC1	i
O=C(COc1ccccc1)NCCn1c(-c2ccncc2)nc2cccnc21	i
Cc1cccc(C)c1NC(=O)CN1CCN(Cc2ccccc2Cl)S1(=O)=O	i
O=C1NCCN(S(=O)(=O)NCc2ccccc2)C1Cc1ccccc1 (centres undefined)	i
CCOc1ccccc1C(=O)Nc1cc(C)nn1-c1ncnc2c1cnn2-c1ccc(Cl)cc1	i
O=C(NC1CC1)c1nc[nH]c1C(=O)NCC1CCCCC1	i
COc1ccccc1CNc1nc2nc(CN3CCN(c4ccccc4)CC3)cc(=O)n2[nH]1	i
COc1ccc(-c2cc(C)cnc2-n2cnnc2)c2ccc(C)nc12	i
COc1ccccc1NCc1cc(=O)n2[nH]c(-c3ccc(C(C)(C)C)cc3)nc2n1	i
CCCNC(=O)CSCc1nc(-c2ccc(F)cc2)no1	i
CCCNC(=O)c1[nH]cnc1C(=O)NC1CCc2ccccc21 (centres undefined)	i
O=S(=O)(c1ccc(Br)cc1)N1CCC(n2c(-c3ccccc3)nc3cccnc32)CC1	i
CCOC(=O)Cc1ccc(NC(=O)Nc2ccc(Sc3cc(CC)nc4nc(C)nn34)cc2)cc1	+
CCOc1ccc(C(=O)NC2CC(=O)N(c3cccc(F)c3)C2)cc1OCC (centres undefined)	i
CCc1cc(N2CCN(Cc3ncnn3CC)CC2)nc(N2CCCC2)n1	i
CN1C[C@@H](NC(=O)N2CCOCC2)C[C@H]1C(=O)NCC1(O)CCCCC1	i
Cc1cnc(NCCNC(=O)c2cccnc2)nc1N(C)C	+
CN1CCN(C(=O)CN2C(=O)C3CCCCN3c3ccc(C(=O)N(C)C)cc32)CC1 (centres undefined)	i
CCc1ccccc1NCc1cc(=O)n2[nH]c(-c3ccc(C(C)(C)C)cc3)nc2n1	+
CCOc1ccc(Nc2nc(NCc3ccc(C)cc3)nc3c2cnn3-c2ccccc2)cc1	i
CCc1c(C)nc2ncnn2c1Sc1ccc(NC(=O)c2ccc(OC)c(OC)c2)cc1	+
COc1cccc(CCNS(=O)(=O)c2cc(N3C(=O)CCS3(=O)=O)ccc2OC)c1	i

Bioassay records (PubChem)
